Measured values published in PubChem BioAssay (EPA / NIEHS).
Active and inactive are the calls of the source. How the source made its calls: active means hit-call score of the fitted dose curve at least 0.9, where 1 is the maximum; inactive means score below 0.9.

read-out: Monocyte Chemoattractant Protein-1 (MCP1), CCL2 (gene 6347); assay: BSK_3C_MCP1: BioMAP Diversity Plus: 3C Assay for Monocyte Chemoattractant Protein-1 (MCP1) Biomarker Activity (AID 2283017); conditions: primary human endothelial cells (HUVEC); actives raise or lower the signal
Method: BSK_3C is a cell-based, multiplexed-readout assay that uses umbilical vein endothelium, a human vascular primary cell, with measurements taken at 24 hours after chemical dosing in a 96-well plate.BSK_3C_MCP1 is an assay component measured in the BSK_3C assay. It measures MCP-1 antibody related to regulation of gene expression using ELISA technology.Data from the assay component BSK_3C_MCP1 was analyzed into 1 assay endpoint. This assay endpoint, BSK_3C_MCP1, was analyzed with bidirectional fitting relative to DMSO as the negative control and baseline of activity. Using a type of binding reporter, gain or loss-of-signal activity can be used to understand changes in the signaling as they relate to the gene CCL2. Furthermore, this assay endpoint can be referred to as a primary readout, because this assay has produced multiple assay endpoints where this one serves a signaling function. To generalize the intended target to other relatable targets, this assay endpoint is annotated to the cytokine intended target family, where the subfamily is chemotactic factor.
The levels of cell surface (or secreted, indicated by the prefix "s") biomarker endpoints were measured by ELISA. Overt cytotoxicity to cells in confluent adherent cultures (all systems other than the BT system) was assessed by measuring total protein levels using sulforhodamine B (SRB) staining in parallel cultures at the time of biomarker measurements, indicated as SRB endpoints. For proliferation assays for adherent cell types, individual cell types are cultured at sub-confluence and relative cell numbers quantified by SRB staining at time points optimized for each system (48 h: 3C and CASM3C systems; 72 h: BT and HDF3CGF systems; 96 h: SAg system). SRB was performed by staining cells with 0.1% SRB after fixation with 10% TCA and reading wells at 560 nm.Viability and proliferation of PBMC (T cells) was quantified by Alamar Blue reduction for the SAg and BT systems. For PBMC viability (referred to as PBMC Cytotoxicity within the assay endpoint names), cells were plated (75,000/well in a 96-well plate) and then chemical samples added for 1 h before addition of activators, SEB and TSST-1 (20 ng/mL final concentration each). Cells were incubated for 90 h. Then, Alamar Blue (20 uL/well) (Invitrogen, Cat DAL1100) was added for 6 h, and the plates were read with a fluorescence microplate reader at 546/580 nm (excitation/emission). For PBMC proliferation, cells were plated and activated as above but incubated for only 16 h prior to addition of Alamar Blue. Plates were read after 6 h.

Structure (SMILES)	outcome	AC50
CC(C)(C)c1cc([N+](=O)[O-])cc(C(C)(C)C)c1O	inactive	–
OCCCCO	inactive	–
CCOP(=S)(OCC)OP(=S)(OCC)OCC	–	26.5 µM (active)
Cc1ccccc1OP(=O)(Oc1ccccc1)Oc1ccccc1	–	31 µM (active)
COc1ccccc1N	inactive	–
CC(C)O.CC(C)O.OCCN(CCO)CCO.OCCN(CCO)CCO.[Ti]	inactive	–
c1ccc2sc(SNC3CCCCC3)nc2c1	inactive	–
CCCCCCCCCCCCN(C)C	inactive	–
Nc1ccc(N)cc1	inactive	–
Clc1cccc(Cl)c1Cl	inactive	–
C#CCOC(=O)/C=C(C)/C=C/CC(C)CCCC(C)C (stereo not given)	–	36.8 µM (active)
Clc1cccc(Cl)c1	inactive	–
COCC(=O)N(c1c(C)cccc1C)[C@H](C)C(=O)OC	inactive	–
O=[N+]([O-])c1ccc(Nc2ccccc2)cc1	inactive	–
Cc1ccc2nc3sc(=O)sc3nc2c1	–	7.34 µM (active)
Nc1c(Oc2ccccc2)cc(O)c2c1C(=O)c1ccccc1C2=O	inactive	–
Cc1c([N+](=O)[O-])c(C)c([N+](=O)[O-])c(C(C)(C)C)c1[N+](=O)[O-]	inactive	–
Cc1cc(C)cc(C)c1	inactive	–
CC(C)=CC1C(C(=O)OCc2cccc(Oc3ccccc3)c2)C1(C)C (stereo not given)	inactive	–
CCOC(=O)CCN(SN(C)C(=O)Oc1cccc2c1OC(C)(C)C2)C(C)C	–	27.1 µM (active)

Structure (SMILES)	outcome	AC50
c1ccc(-c2cccc(-c3ccccc3)c2)cc1	–	12.4 µM (active)
Oc1cc(Cl)c(Cl)cc1Cl	–	33.3 µM (active)
O=c1oc2ccccc2c(O)c1C(CC(O)c1ccc(-c2ccc(Br)cc2)cc1)c1ccccc1 (stereo not given)	–	10.5 µM (active)
Cc1ccccc1OP(=O)(Oc1ccccc1C)Oc1ccccc1C	–	10.2 µM (active)
CC(C)(COCC1CO1)COCC1CO1 (stereo not given)	inactive	–
Oc1ccc(Cc2ccc(O)cc2)cc1	inactive	–
C[C@]12CC[C@@H](O)C[C@@H]1CC[C@@H]1[C@@H]2CC[C@]2(C)C(=O)CC[C@@H]12	inactive	–
Cc1cc(Cl)ccc1OC(C)C(=O)O (stereo not given)	inactive	–
CCOP(=O)(OCC)SCCSCC	inactive	–
CN(C)C(=S)S	inactive	–
N#Cc1cccnc1	inactive	–
Oc1c(Br)cc(Br)cc1Br	–	32.9 µM (active)
O=[N+]([O-])c1cccc2ccccc12	inactive	–
Cc1cc(Cl)ccc1N	inactive	–
O=C(Cc1ccccc1)OCCc1ccccc1	inactive	–
C=CC(Cl)CCl (stereo not given)	inactive	–
O=C(CCl)NCO	inactive	–
Oc1cccc(-c2ccccc2)c1	–	30.6 µM (active)
NC(=O)CCl	inactive	–
N#CCCC(Br)(C#N)CBr (stereo not given)	–	7.55 µM (active)
